Shown are actives, neighbours in structure and some others; about 19% of the full set was active somewhere.
TDP1 cell noCPT: qHTS for Inhibitors of human tyrosyl-DNA phosphodiesterase 1 (TDP1): qHTS in cells in absence of CPT. DT40 Tdp1-/- hTDP1 cells, no CPT, ATP luminescence, 48 h. Potency, µM (doses to about 46.2 µM), usual class: inhibitors. hit rate 15% among 420,000; further: nearly all actives have a fitted effect of over 55% in size
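Stably hTDP1-transfected Tdp1-null chicken DT40 cells were treated with library compounds minus camptothecin and grown for at least 48 hr at 37 °C, after which cellular ATP was quantified by luminescence.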
DT40 TDP1 CPT: qHTS for Inhibitors of human tyrosyl-DNA phosphodiesterase 1 (TDP1): qHTS in cells in presence of CPT; chicken DT40 Tdp1-/-;hTDP1 cells + 20 nM CPT, ATP luminescence, 48 h; Potency, µM (series often up to 46.2 µM), most hits filed as inhibitors; hit rate 12% among 420,000; AID 686979, 2013; further: nearly all actives have a fitted effect of over 55% in size
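Chicken DT40 Tdp1-/- cells stably complemented with human TDP1 were seeded at 400 cells/well in medium containing 20 nM camptothecin, exposed to pin-transferred compounds, and grown at 37 °C for at least 48 hr. Viability was read as ATP luminescence.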
VP16 counter: VP16 counterscreen qHTS for inhibitors of ROR gamma transcriptional activity; Drosophila S2 Gal4-VP16 UAS-luciferase, luminescence, 20 h; hit rate 3.5% among 310,000; Potency, µM (doses to about 53.6 µM), usual class: inhibitors;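 further: Gal4-VP16 expression switched on by copper sulfate through the metallothionein promoter; nearly all actives have a fitted effect of over 50% in size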
TDP1 block: qHTS Assay for Inhibitors of Tyrosyl-DNA Phosphodiesterase (TDP1); Tyrosyl-DNA phosphodiesterase 1 (Homo sapiens), Q9NUW8; recombinant TDP1, AlphaScreen DNA substrate cleavage; Potency, µM (titrated, usually from 130 µM), hits mostly inhibitors; hit rate 0.28% among 350,000; further: nearly all actives have a fitted effect of over 40% in size
Target sequence (Q9NUW8 whole entry, looked up): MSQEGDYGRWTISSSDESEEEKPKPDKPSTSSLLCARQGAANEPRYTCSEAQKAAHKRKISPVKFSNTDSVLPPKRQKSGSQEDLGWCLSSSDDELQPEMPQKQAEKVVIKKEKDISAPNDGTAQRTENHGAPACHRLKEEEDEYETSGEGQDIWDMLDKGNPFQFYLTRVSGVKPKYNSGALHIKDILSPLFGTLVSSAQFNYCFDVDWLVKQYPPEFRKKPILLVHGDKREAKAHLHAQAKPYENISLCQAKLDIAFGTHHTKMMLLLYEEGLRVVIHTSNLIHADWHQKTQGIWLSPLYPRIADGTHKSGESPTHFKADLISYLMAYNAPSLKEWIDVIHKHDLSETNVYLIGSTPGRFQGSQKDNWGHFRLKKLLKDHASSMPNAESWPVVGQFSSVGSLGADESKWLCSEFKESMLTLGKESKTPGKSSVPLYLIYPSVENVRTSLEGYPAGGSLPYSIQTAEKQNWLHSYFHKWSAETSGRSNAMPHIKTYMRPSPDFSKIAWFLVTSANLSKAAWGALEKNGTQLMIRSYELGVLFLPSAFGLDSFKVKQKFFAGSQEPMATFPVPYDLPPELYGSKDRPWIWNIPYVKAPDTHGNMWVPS
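Signal: AlphaScreen proximity between streptavidin donor and anti-FITC acceptor beads on intact substrate. Reaction: Tdp1 1 nM, substrate 15 nM final, 5 min RT after 15 min compound preincubation.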
RORgamma inh: qHTS for inhibitors of ROR gamma transcriptional activity; Nuclear receptor ROR-gamma (Mus musculus), P51450; Drosophila S2 Gal4-RORgamma UAS-luciferase reporter, 20 h; Potency, µM (highest dose often 53.6 µM), usual class: inhibitors; hit rate 5.4% among 310,000; AID 2551, 2010; further: nearly all actives have a fitted effect of over 60% in size
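Luminescence from a UAS-regulated Photinus luciferase reporter in stably transfected Drosophila Schneider cells is measured; decreased signal marks ROR gamma inhibition. Fusion expression is induced by 700 uM copper sulfate for 20 hr.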
Large screens that a line does not name were inactive; ! = not confirmed by another sample. The call rests on the fitted dose curve; in most records, active means well fitted curve in the direction sought with a large enough effect; inconclusive means small, poorly fitted or top-dose-only effect, or another doubt; inactive means no such curve, though single readings can be large; an effect the other way counts as inactive or inconclusive.

Cc1cccc(-c2nc(CCNC(=O)COc3ccccc3)cs2)c1	TDP1 cell noCPT inconclusive, DT40 TDP1 CPT inconclusive (no result: VP16 counter, RORgamma inh)
CCOc1ccc(CCNC(=O)c2ccc3c(c2)N(Cc2ccc(C)cc2)CCS3)cc1	TDP1 cell noCPT inconclusive, DT40 TDP1 CPT 18µM (no result: VP16 counter, RORgamma inh)
CN(CC(O)COc1ccccc1F)C1CCCCC1 (configuration not stated)	none
Cc1ccc(Cl)cc1N1CCN(C(=O)c2ccc(CS(=O)c3ccccc3)o2)CC1 (configuration not stated)	TDP1 cell noCPT 5.2µM, DT40 TDP1 CPT 2.6µM (no result: VP16 counter, RORgamma inh)
Cc1oc(-c2ccc(Cl)cc2)nc1CS(=O)CC(=O)NC1CC1 (configuration not stated)	none
O=C(c1ccc(COc2c(F)c(F)cc(F)c2F)o1)N1CCN(c2ccc(Cl)cc2)CC1	TDP1 cell noCPT 16µM, DT40 TDP1 CPT 13µM
FC(F)(F)c1cc(-c2ccco2)nc(NCCc2ccccc2)n1	TDP1 cell noCPT inconclusive, DT40 TDP1 CPT inconclusive
Cc1onc(-c2ccccc2Cl)c1C(=O)Oc1ccc(Cl)cc1Cl	TDP1 cell noCPT 21µM, DT40 TDP1 CPT 16µM (no result: VP16 counter, RORgamma inh)
O=C(c1ccc(Br)cc1)c1cc2ccc(O)cc2oc1=O	TDP1 cell noCPT 16µM, DT40 TDP1 CPT inconclusive (no result: TDP1 block)
CCCOC(=O)c1ccccc1	none
NC(=O)C1(c2ccccc2)CCCN1C(=O)c1ccc(Br)cc1 (configuration not stated)	TDP1 cell noCPT inconclusive
CCN(CC)CCCn1c2c(c(SCC(=O)Nc3nc(C)cs3)nc1=O)CCC2	none (no result: VP16 counter, RORgamma inh)
COc1ccc(NC(=O)[C@H](Cc2ccccc2)N2Cc3ccccc3C2=O)cc1OC	none (no result: VP16 counter, RORgamma inh)
O=[N+]([O-])c1ccc(NC(=S)N/C(=N/CS(=O)(=O)c2ccccc2)c2ccccc2)cc1	TDP1 cell noCPT 23µM, DT40 TDP1 CPT inconclusive
CN1CCN(C(c2ccc(C(F)(F)F)cc2)c2ccc3cccnc3c2O)CC1 (configuration not stated)	TDP1 cell noCPT 8.2µM, DT40 TDP1 CPT 8.2µM, VP16 counter 1.58µM, RORgamma inh 3.16µM
O=C(NCCN1CCOCC1)C1CC(=O)N(c2ccc(F)c(Cl)c2)C1 (configuration not stated)	none
CCOc1ccccc1/C=N/NC(=O)c1cccc(S(=O)(=O)N(CC)CC)c1	none
C=CCc1ccccc1OCC(O)CN1CCN(Cc2ccc3c(c2)OCO3)CC1 (configuration not stated)	TDP1 cell noCPT inconclusive, DT40 TDP1 CPT 16µM!
O=C(Nc1nnc(Cc2ccc(Cl)cc2)s1)c1cccs1	RORgamma inh inconclusive
O=C(N/N=C/c1ccccc1Cl)C1CC1	none
Cc1ccc(-c2nnc(NC(=O)C3=COCCO3)o2)c(C)c1	none (no result: VP16 counter, RORgamma inh)
COc1ccc(CN2CCN(Cc3cccc4nonc34)CC2CCO)c(C)c1C (configuration not stated)	none
Cc1cc(Nc2cccc(Cl)c2)nc(N2CCOCC2)n1	TDP1 cell noCPT inconclusive, DT40 TDP1 CPT 14.6µM
Cc1ccc(Sc2ccc(/C=C3/C(=O)NN(c4ccccc4)C3=O)o2)cc1	TDP1 cell noCPT 16µM, DT40 TDP1 CPT inconclusive
O=C(O)CCCC(=O)Nc1nc2n(n1)C(c1ccc(F)cc1)CC(c1ccc(Cl)cc1)N2 (configuration not stated)	none
CC(C)N(Cc1ccccc1)S(=O)(=O)c1ccc(-c2cc(C(F)(F)F)on2)s1	TDP1 cell noCPT inconclusive, DT40 TDP1 CPT inconclusive (no result: VP16 counter, RORgamma inh)
C=CCOc1ccc(C(=O)Nc2ncn[nH]2)cc1	RORgamma inh 11.2µM
COc1ccc(CCNC(=O)CN2C(=O)c3ccccc3S2(=O)=O)cc1	none
COc1ccc(CCNC(=O)Cn2c(-c3cccs3)cc3cc(F)ccc32)cc1OC	TDP1 cell noCPT 9.2µM, DT40 TDP1 CPT 7.3µM (no result: VP16 counter, RORgamma inh)
Cc1ccc(NC(=O)CSCC(=O)Nc2ccccc2C(=O)NC2CC2)cc1	none (no result: VP16 counter, RORgamma inh)
COc1ccc(C2=CC(c3ccccc3F)n3ncc(C(=O)Nc4ccc(C)cc4)c3N2)cc1 (configuration not stated)	TDP1 cell noCPT 20.6µM, DT40 TDP1 CPT 5.17µM (no result: VP16 counter, RORgamma inh)
COC(=O)N1CCC[C@@]2(CCN(C(=O)Nc3ccc(OC)cc3)C2)C1	none (no result: TDP1 block)
O=C(Nc1cccc2c1CCCC2)c1cc(C2CCCCN2C(=O)c2cccs2)on1 (configuration not stated)	TDP1 cell noCPT 8.2µM, DT40 TDP1 CPT 8.2µM (no result: VP16 counter, TDP1 block, RORgamma inh)
c1ccc(OCCNc2ccn3nc(-c4ccc(OCCN5CCOCC5)cc4)cc3n2)cc1	TDP1 cell noCPT 16µM, DT40 TDP1 CPT 9.2µM (no result: VP16 counter, TDP1 block, RORgamma inh)
CCOc1cc(/C=N/NC(=O)c2cccc([N+](=O)[O-])c2)ccc1OS(=O)(=O)c1ccccc1	TDP1 cell noCPT 18µM, DT40 TDP1 CPT inconclusive, VP16 counter 14µM, RORgamma inh 7.9µM
COc1ccc(NC(=O)c2ccc(NS(=O)(=O)c3c(C)noc3C)cc2)cc1OC	none
O=C(O)CCC(=O)c1ccc2c(c1)OCCCO2	RORgamma inh inconclusive
Cc1nc(Nc2ncc(C(=O)Nc3c(C)cccc3Cl)s2)cc(N2CCN(CCO)CC2)n1	TDP1 cell noCPT 2.37µM, DT40 TDP1 CPT 2.11µM (no result: TDP1 block)
COc1cc(-n2c(=O)c3ccccc3n(CC(=O)OCc3ccccc3)c2=O)cc(OC)c1OC	none
O=c1c2ccccc2nc(-c2ccoc2)n1CCc1ccccc1	TDP1 cell noCPT 6.51µM, DT40 TDP1 CPT 7.31µM
Cc1cccc(NS(=O)(=O)c2ccc(C)c(C(=O)NCC(c3cccs3)N(C)C)c2)c1 (configuration not stated)	TDP1 cell noCPT inconclusive, DT40 TDP1 CPT 18.4µM (no result: VP16 counter, RORgamma inh)
COc1ccccc1CN1C[C@@H]2C[C@@H](c3ccc(C)cc3)N3CCC[C@@]23C1=O	TDP1 cell noCPT inconclusive
Cc1ccc(Cc2cnc(NC(=O)c3cccs3)s2)cc1	TDP1 cell noCPT inconclusive, DT40 TDP1 CPT inconclusive, VP16 counter 8.9µM, RORgamma inh 3.5µM
